The source of these data is PubChem BioAssay.

Activity calls are given as the source filed them. Unless noted, no rule for the calls is given here.

The test system of test [1] is XIP peptide (Xip251-270) binding. Nature of the test: small-molecule binders of XIP peptide, primary screen, biochemical, small-molecule microarray, fluorescence 635/667 nm, 0.1 µg/mL protein (AID 1182). To be noted: fluorescent protein binding, 635 nm, higher = more signal, called active from +8 up or from −8 down.
The next test relates to XIP peptide (Xip251-270). Nature of the test: small-molecule binders of XIP peptide, primary screen, biochemical, small-molecule microarray, fluorescence 635/667 nm, 0.5 µg/mL protein (AID 1183). To be noted: small-molecule microarray binding, fluorescence 635 nm; higher = more signal.
Test [2] can be described thus: Plasmodium falciparum growth inhibition, primary screen, strain 3D7, DAPI fluorescence, 100 nL (AID 1184).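 Also: parasites grown inside human red blood cells in medium with human serum.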 To be noted: P. falciparum 3D7 growth, 3 d, higher = more signal.
Test [3] concerns the target Homeobox protein Hox-A13 (Mus musculus) (UniProt Q62424). The test is described as follows: inhibitors of HoxA13-DNA binding, primary screen, biochemical, fluorescence polarization, labeled oligonucleotide (AID 1185). To be noted: 15 min, higher = more signal, called active from +8 up or from −8 down. For orientation: Fluorescence polarisation rises when a labelled molecule tumbles more slowly, as on binding a larger partner.

A short description of test [4]: inhibitors of hydroxyurea-induced Chk1 phosphorylation, primary screen, imaging, HeLa, phospho-Chk1 antibody, percent positive cells (AID 1186). To be noted: hydroxyurea-induced phospho-Chk1 immunofluorescence imaging, higher = more signal.
Test [5] can be described thus: inhibitors of hydroxyurea-induced Chk1 phosphorylation, primary screen, imaging, HeLa, phospho-Chk1 nuclear intensity (AID 1187). To be noted: hydroxyurea-induced phospho-Chk1 immunofluorescence imaging, higher = more signal.

Homeobox protein Hox-A13 (Mus musculus), sequence (Q62424 whole entry, looked up): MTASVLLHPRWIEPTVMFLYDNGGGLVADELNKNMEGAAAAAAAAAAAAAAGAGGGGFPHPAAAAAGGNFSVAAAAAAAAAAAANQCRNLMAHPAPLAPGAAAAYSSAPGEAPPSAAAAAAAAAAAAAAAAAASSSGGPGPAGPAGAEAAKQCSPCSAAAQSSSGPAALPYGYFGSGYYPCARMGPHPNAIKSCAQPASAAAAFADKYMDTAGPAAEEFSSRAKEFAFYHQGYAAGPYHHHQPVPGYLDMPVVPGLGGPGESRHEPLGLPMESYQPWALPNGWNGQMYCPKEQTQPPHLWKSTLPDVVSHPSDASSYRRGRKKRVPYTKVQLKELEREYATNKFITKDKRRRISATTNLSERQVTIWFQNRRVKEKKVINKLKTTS

Regarding `COCCOC(=O)N1C(=O)[C@@]2(c3cc(C#Cc4ccc(OC)cc4)ccc31)[C@H](c1ccc(OCCO)cc1)N1[C@H](c3ccccc3)[C@H](c3ccccc3)OC(=O)[C@H]1[C@@H]2C(=O)NC[C@H](O)c1ccccc1`, the composite z-score in test [1] was 0.849 (inactive); in the test with XIP peptide (Xip251-270), 0.713. Besides, the z-score in test [2] is -1.66; in test [3] it was -0.532 (inactive); in test [4] it was 0 (inactive); in test [5], -0.0275 (inactive).
With `COCCCNC(=O)[C@@]1(CCS(=O)(=O)c2ccccc2)COC(c2ccc(OCCCO)cc2)=N1`, the composite z-score in test [1] was 1.85 (inactive); in the test on XIP peptide (Xip251-270), -0.227. The z-score is 0.264 in test [2], -4.7 (inactive) in test [3], 0.103 (inactive) in test [4] and 0.103 (inactive) in test [5].
For `COC(=O)C(CC#Cc1ccc2c(c1)[C@]1(C(=O)N2)[C@H](c2ccc(OCCO)cc2)N2[C@H](c3ccccc3)[C@H](c3ccccc3)OC(=O)[C@H]2[C@@H]1C(=O)N1CCCCCCC1)C(=O)OC`, the values for the composite z-score (in test [1]; in the test on XIP peptide (Xip251-270)) were 2.15 (inactive) and 0.812, respectively. Moreover, the z-score was -2.24 in test [2], -14.6 (active) in test [3], -0.224 (inactive) in test [4] and -0.197 (inactive) in test [5].
Take `C[C@@H]1NC(=O)C([C@@H](C)OCc2ccccc2)NC(=O)[C@@]23C(=O)N[C@@H](Cc4ccccc4)C2[C@H](C)[C@@]2(C)O[C@H]2C3/C=C/C/C=C\CNC1=O` (some centres not stated): the composite z-score was -0.501 (inactive) in test [1] and -0.458 in the test on XIP peptide (Xip251-270). For the same molecule, the z-score in test [2] was 0.0074; in test [3] it was -7.4 (inactive); in test [4] it was -0.0202 (inactive); in test [5], -0.0344 (inactive).
Consider `C=CCOC(=O)[C@H]1[C@@H]2C(=O)O[C@@H](c3ccccc3)[C@@H](c3ccccc3)N2[C@@H](c2ccc(OCCOC(=O)[C@H]3C[C@H]4C(=O)N[C@@H](CC(C)C)C(=O)N4[C@H]3c3ccc(O)cc3)cc2)[C@]12C(=O)Nc1ccccc12`, for which the composite z-score was 0.386 (inactive) in test [1] and 0.818 in the test on XIP peptide (Xip251-270). The z-score in test [2] is -1.49; in test [3] it was 0.832 (inactive); in test [4], 0.109 (inactive); in test [5], -0.0249 (inactive).
For the molecule `C=CCN1Cc2ccccc2[C@H]2OC(c3ccc(OCCCO)cc3)=N[C@@]2(CCS(=O)(=O)c2ccccc2)C1=O`, the results for the composite z-score (in test [1]; in the test on XIP peptide (Xip251-270)) were 1.61 (inactive) and 0.767, respectively. Moreover, the z-score in test [2] is -2.18; in test [3] it was -3.88 (inactive); in test [4], -0.163 (inactive); in test [5] it was -0.237 (inactive).
In the case of `CN(C)CCCC[C@@H]1NC(=O)[C@@H]2C[C@H](C(=O)NCCCCCCNC(=O)CS)[C@H](c3ccc(O)cc3)N2C1=O`, the composite z-score in test [1] is 0.237 (inactive); with XIP peptide (Xip251-270), 0.859. Moreover, the z-score is -0.0596 in test [2], -1.31 (inactive) in test [3], -0.282 (inactive) in test [4] and -0.405 (inactive) in test [5].
For the molecule `CC(C)NC(=O)[C@@]1(C)c2ccccc2C(=O)N(Cc2ccccc2)[C@H]1c1ccc(CO)cc1`, the composite z-score is 0.0062 (inactive) in test [1] and 0.875 with XIP peptide (Xip251-270). Besides, the z-score in test [2] is -0.321; in test [3], -2.37 (inactive); in test [4] it was -0.471 (inactive); in test [5], -0.429 (inactive).
Take `COc1ccc([Si](C)(C)[C@H]2[C@H](CC(=O)N3CCC[C@H]3CO)O[C@@]3(C(=O)N(Cc4ccc(N5CCCCC5=O)cc4)c4ccccc43)[C@@H]2C)cc1`: the composite z-score in test [1] is 0.214 (inactive); with XIP peptide (Xip251-270) it was 0.753. Moreover, the z-score in test [2] is -1.64; in test [3], -4.85 (inactive); in test [4], 0.268 (inactive); in test [5], 0.241 (inactive).
Regarding `CCOC(=O)c1cn(C[C@H](Cc2ccccc2)NC(=O)N[C@H](CO)CCc2oc(C(C)=O)c(C(=O)OC)c2C(=O)OC)nn1`, the composite z-score in test [1] was 0.534 (inactive); in the test with XIP peptide (Xip251-270) it was 0.635. The z-score is -1.63 in test [2], -2.67 (inactive) in test [3], -0.107 (inactive) in test [4] and 0.432 (inactive) in test [5].
With `N#Cc1ccc(NN2C(C(O)C3CC=CCC3)C=CC3C(=O)N(c4ccccc4)C(=O)C32)cc1` (configuration not stated), the composite z-score is 0.0603 (inactive) in test [1] and 0.678 in the test with XIP peptide (Xip251-270). The z-score is 0.134 in test [2], -2.69 (inactive) in test [3], 0.123 (inactive) in test [4] and 0.22 (inactive) in test [5].
As to `O=C1O[C@H](c2ccccc2)[C@H](c2ccccc2)N2[C@H]1[C@@H](C(=O)O)[C@]1(C(=O)Nc3ccc(C#CCCO)cc31)[C@H]2c1ccc(OCCO)cc1`, the composite z-score is 0.671 (inactive) in test [1] and 0.856 with XIP peptide (Xip251-270). In addition, the z-score in test [2] was -0.481; in test [3], -5.39 (inactive); in test [4], -0.255 (inactive); in test [5], -0.132 (inactive).
`O=C1NC(=O)C2C1C=CC(C(O)c1ccc(B(O)O)cc1)N2Nc1ccc(Cl)cc1Cl` (configuration not stated): the composite z-score in test [1] is 0.185 (inactive); with XIP peptide (Xip251-270), -0.0187. In addition, the z-score in test [2] is -0.195; in test [3], -4.45 (inactive); in test [4], 0.549 (inactive); in test [5] it was 0.367 (inactive).
On to `COc1ccc([Si](C)(C)[C@H]2[C@H](CC(=O)N3Cc4ccccc4C[C@H]3CO)O[C@@]3(C(=O)N(C)c4c(Br)cc(C)cc43)[C@@H]2C)cc1`, for which the composite z-score is 0.0621 (inactive) in test [1] and 0.445 with XIP peptide (Xip251-270). Besides, the z-score is -2.61 in test [2], -4.14 (inactive) in test [3], 0.18 (inactive) in test [4] and -0.569 (inactive) in test [5].
`C=CCNC(=O)[C@H]1[C@@H]2C(=O)O[C@@H](c3ccccc3)[C@@H](c3ccccc3)N2[C@@H](c2ccc(OCCO)cc2)[C@]12C(=O)Nc1ccccc12`: the composite z-score was 1.43 (inactive) in test [1] and 0.57 in the test with XIP peptide (Xip251-270). The z-score in test [2] is -0.541; in test [3] it was -5.26 (inactive); in test [4], 0.286 (inactive); in test [5], 0.595 (inactive).
Regarding `C[N+](C)(C)CCCCNC(=O)[C@H]1C[C@H]2C(=O)N[C@@H](Cc3ccccc3)C(=O)N2[C@H]1c1cccc(OCCO)c1`, the results for the composite z-score (in test [1]; in the test on XIP peptide (Xip251-270)) were 0.875 (inactive) and 0.696, respectively. Also, the z-score is -0.352 in test [2], -3.44 (inactive) in test [3], 0.88 (inactive) in test [4] and 0.461 (inactive) in test [5].
As to `COc1ccc([Si](C)(C)[C@H]2[C@H](CC(=O)N3Cc4ccccc4C[C@H]3CO)O[C@@]3(C(=O)N(c4ccccc4)c4ccccc43)[C@@H]2C)cc1`, the figures for the composite z-score (in test [1]; with XIP peptide (Xip251-270)) were 0.065 (inactive) and 0.765, respectively. For the same molecule, the z-score was -2.01 in test [2], -5.4 (inactive) in test [3], -0.447 (inactive) in test [4] and -0.786 (inactive) in test [5].
